Where “and” joins values, the source holds several entries; their conditions need not be identical. Equal entries are not always repeated. The whole screen tested about 5,500 compounds, of which about 2,000 (36%) were called active. Another 18% or so got no clear call; they are omitted. No stated cut-off is given here; in the data, active means normalized growth mostly below about 0.91 (no sharp cut-off); inconclusive means no clear call, values can overlap the other calls; inactive means mostly above about 0.92. Some of the results follow.
Assay: chemical genetic growth profiling, strain panel (AID 1159580);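 further: tested at 20 µM; growth read once vehicle control cultures reached saturation at 30 °C; 1 = growth at the plate median or of vehicle wells; lower values mean less growth of the strain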
Conditions: S. cerevisiae deletion strains, growth OD

Measured: normalized growth

CN1CCCCC1c1ccc(-c2cccnc2)nc1 (stereo not given)
inactive: locus YAL013W, strain DEP1, hits give low values 1.01 | locus YAL021C, strain ccr4, hits give low values 0.987 | locus YAL026C, strain drs2, hits give low values 0.965 | locus YAL030W, strain snc1, hits give low values 0.984 | locus YBL061C, strain skt5, hits give low values 0.975 | locus YBR009C, strain hhf1, hits give low values 0.938 | locus YBR021W, strain FUR4, hits give low values 1.1 | locus YBR023C, strain chs3, hits give low values 0.99 | locus YBR171W, strain sec66, hits give low values 0.971 | locus YBR229C, strain ROT2, hits give low values 1.02 | locus YBR231C, strain swc5, hits give low values 0.982 | locus YBR279W, strain paf1, hits give low values 0.984 | locus YCL011C, strain gbp2, hits give low values 0.964 | locus YCL016C, strain dcc1, hits give low values 0.997 | locus YCL029C, strain bik1, hits give low values 0.97 | locus YCL061C, strain MRC1, hits give low values 0.98 | locus YCL069W, strain vba3, hits give low values 0.979 | locus YCR088W, strain abp1, hits give low values 0.994 | locus YDL005C, strain med2, hits give low values 0.964 | locus YDL035C, strain GPR1, hits give low values 1.01 | locus YDL040C, strain nat1, hits give low values 0.983 | locus YDL074C, strain BRE1, hits give low values 1.01 | locus YDL101C, strain DUN1, hits give low values 1.02 | locus YDL134C, strain PPH21, hits give low values 1.1 | locus YDL185W, strain tfp1, hits give low values 0.959 | locus YDL192W, strain arf1, hits give low values 0.983 | locus YDR001C, strain nth1, hits give low values 0.962 | locus YDR069C, strain doa4, hits give low values 0.962 | locus YDR101C, strain arx1, hits give low values 0.999 | locus YDR137W, strain rgp1, hits give low values 0.975 | locus YDR150W, strain NUM1, hits give low values 1.01 | locus YDR159W, strain sac3, hits give low values 0.927 | locus YDR162C, strain NBP2, hits give low values 1.07 | locus YDR195W, strain ref2 0.929 | locus YDR297W, strain sur2, hits give low values 0.967 | locus YDR318W, strain mcm21, hits give low values 1 | locus YDR334W, strain swr1, hits give low values 0.971 | locus YDR335W, strain msn5, hits give low values 0.99 | locus YDR388W, hits give low values 0.997 | locus YDR392W, strain spt3, hits give low values 0.874 | locus YDR502C, strain sam2, hits give low values 1.01 | locus YEL003W, strain gim4, hits give low values 0.979 | locus YEL037C, strain rad23, hits give low values 0.985 | locus YEL061C, strain CIN8 (second series), hits give low values 0.97 | locus YEL061C, strain CIN8, hits give low values 1.01 | locus YER015W, strain faa2, hits give low values 0.965 | locus YER016W, strain bim1, hits give low values 0.994 | locus YER110C, hits give low values 1 | locus YER111C, strain swi4, hits give low values 0.974 | locus YER155C, strain BEM2 (second series), hits give low values 0.971 | locus YER155C, strain BEM2, hits give low values 1.01 | locus YER167W, strain BCK2, hits give low values 1.03 | locus YFR010W, strain ubp6, hits give low values 0.969 | locus YGL078C, strain dbp3, hits give low values 0.996 | locus YGL086W, strain mad1, hits give low values 1.03 | locus YGL167C, strain pmr1, hits give low values 0.956 | locus YGL173C, strain kem1, hits give low values 0.973 | locus YGL227W, strain vid30, hits give low values 0.97 | locus YGL240W, strain doc1, hits give low values 0.965 | locus YGL248W, strain PDE1, hits give low values 1.01 | locus YGL253W, strain hxk2, hits give low values 0.992 | locus YGR135W, strain pre9, hits give low values 0.981 | locus YGR229C, strain SMI1, hits give low values 1.08 | locus YGR252W, strain gcn5, hits give low values 1.05 | locus YHR013C, strain ard1, hits give low values 0.929 | locus YHR027C, strain rpn1, hits give low values 0.984 | locus YHR030C, strain SLT2, hits give low values 0.995 and 1 | locus YHR079C, strain IRE1 (second series), hits give low values 0.998 | locus YHR079C, strain IRE1, hits give low values 0.988 | locus YHR094C, strain hxt1, hits give low values 1.02 | locus YHR129C, strain ARP1, hits give low values 1.02 | locus YHR142W, strain chs7, hits give low values 1 | locus YHR200W, strain rpn10, hits give low values 0.984 | locus YIL066C, strain RNR3, hits give low values 1.05 | locus YIL073C, strain SPO22, hits give low values 1.02 | locus YIL125W, strain kgd1, hits give low values 0.998 | locus YIR030C, strain dcg1, hits give low values 0.995 | locus YJL092W, strain hpr5, hits give low values 0.985 | locus YJL095W, strain BCK1 (second series), hits give low values 0.998 | locus YJL095W, strain BCK1, hits give low values 1.07 and 1.03 | locus YJL115W, strain asf1, hits give low values 0.991 | locus YJL129C, strain trk1, hits give low values 0.983 | locus YJL134W, strain LCB3, hits give low values 0.996 | locus YJL154C, strain vps35, hits give low values 0.994 | locus YJL164C, strain tpk1, hits give low values 1.02 | locus YJL166W, strain qcr8, hits give low values 0.983 | locus YJL168C, strain set2, hits give low values 0.996 | locus YJL187C, strain SWE1 (second series), hits give low values 1.04 | locus YJL187C, strain SWE1, hits give low values 0.979 | locus YJR043C, strain POL32, hits give low values 1.04 | locus YJR066W, strain TOR1, hits give low values 0.951 | locus YKL009W, strain mrt4, hits give low values 0.986 | locus YKL068W, hits give low values 0.997 | locus YKL085W, strain MDH1 (second series), hits give low values 1.01 | locus YKL085W, strain MDH1, hits give low values 1.01 | locus YKL160W, strain elf1, hits give low values 1.01 | locus YKL190W, strain CNB1, hits give low values 1.02 | locus YKR001C, strain vps1, hits give low values 0.996 | locus YKR026C, strain gcn3, hits give low values 0.967 | locus YKR091W, strain srl3, hits give low values 0.969 | locus YLL001W, strain dnm1, hits give low values 1 | locus YLL026W, hits give low values 1 | locus YLL041C, strain sdh2, hits give low values 0.991 | locus YLR027C, strain aat2, hits give low values 0.979 | locus YLR039C, strain RIC1, hits give low values 1.07 | locus YLR058C, strain SHM2, hits give low values 1.02 | locus YLR102C, strain apc9, hits give low values 0.999 | locus YLR113W, strain HOG1, hits give low values 1.03 | locus YLR221C, strain rsa3, hits give low values 0.994 | locus YLR258W, strain gsy2, hits give low values 0.985 | locus YLR262C, strain YPT6 (second series), hits give low values 1.01 | locus YLR262C, strain YPT6, hits give low values 1.04 | locus YLR268W, strain sec22, hits give low values 1.01 | locus YLR320W, strain mms22, hits give low values 0.993 | locus YLR330W, strain CHS5, hits give low values 1.01 | locus YLR342W, strain FKS1 (second series), hits give low values 1.06 | locus YLR342W, strain FKS1, hits give low values 0.971 | locus YLR357W, strain rsc2, hits give low values 0.968 | locus YLR370C, strain arc18, hits give low values 0.966 | locus YLR371W, strain rom2, hits give low values 0.971 | locus YLR384C, strain iki3, hits give low values 0.993 | locus YLR418C, strain cdc73, hits give low values 1.05 | locus YML016C, strain PPZ1, hits give low values 1.01 | locus YML032C, strain rad52, hits give low values 0.997 | locus YML120C, strain ndi1, hits give low values 0.984 | locus YML124C, strain tub3, hits give low values 0.998 | locus YMR058W, strain fet3, hits give low values 0.97 | locus YMR078C, strain ctf18, hits give low values 0.999 | locus YMR125W, strain sto1, hits give low values 0.942 | locus YMR129W, hits give low values 0.974 | locus YMR205C, strain PFK2, hits give low values 0.934 | locus YMR223W, strain ubp8, hits give low values 0.987 | locus YMR231W, strain pep5, hits give low values 0.967 | locus YMR307W, strain GAS1, hits give low values 1.19 | locus YNL067W, strain RPL9B, hits give low values 1.05 | locus YNL071W, strain lat1, hits give low values 0.993 | locus YNL183C, strain NPR1, hits give low values 0.979 | locus YNL209W, strain ssb2, hits give low values 0.966 | locus YNL233W, strain BNI4, hits give low values 1.07 | locus YNL248C, strain rpa49, hits give low values 1.02 | locus YNL250W, strain rad50, hits give low values 0.988 | locus YNL271C, strain bni1, hits give low values 0.988 | locus YNL298W, strain CLA4, hits give low values 1 | locus YNL307C, strain MCK1, hits give low values 1 | locus YNL322C, strain KRE1 (second series), hits give low values 0.971 | locus YNR049C, strain mso1, hits give low values 0.986 | locus YNR052C, strain pop2, hits give low values 0.993 | locus YOL006C, strain TOP1, hits give low values 1.11 | locus YOL012C, strain htz1 1.24 | locus YOL147C, strain pex11, hits give low values 1.01 | locus YOR001W, strain rrp6, hits give low values 1.02 | locus YOR061W, strain CKA2, hits give low values 1.01 | locus YOR069W, strain VPS5, hits give low values 1 | locus YOR070C, strain gyp1, hits give low values 0.997 | locus YOR080W, strain dia2, hits give low values 0.966 | locus YOR083W, strain WHI5, hits give low values 1.01 | locus YOR106W, strain vam3, hits give low values 1 | locus YOR136W, strain idh2, hits give low values 0.995 | locus YOR144C, strain elg1, hits give low values 1.01 | locus YOR184W, strain ser1, hits give low values 1.02 | locus YOR231W, strain MKK1, hits give low values 0.992 | locus YOR265W, strain rbl2, hits give low values 1.01 | locus YOR270C, strain vph1, hits give low values 0.974 | locus YOR290C, strain snf2, hits give low values 0.923 | locus YOR316C, strain cot1, hits give low values 0.99 | locus YPL051W, strain arl3, hits give low values 1.01 | locus YPL078C, strain atp4, hits give low values 0.999 | locus YPL106C, strain sse1, hits give low values 0.934 | locus YPL240C, strain hsp82, hits give low values 0.981 | locus YPL256C, strain CLN2, hits give low values 0.977 | locus YPR119W, strain clb2, hits give low values 1 | locus YPR141C, strain kar3, hits give low values 0.986 | locus YPR163C, strain tif3, hits give low values 0.998 | locus YPR167C, strain met16, hits give low values 0.999 | strain wtn01, hits give low values 0.983

— PubChem BioAssay AID1159580 (chemical genetic matrix, 2015)
